The text below walks through data of PubChem BioAssay (EPA / NIEHS).

The subject of experiment [1] is bovine Angiotensin II Receptor Type 2 (AT2), gene 407157. The experiment in a line: NVS_GPCR_bAT2: NovaScreen (NVS) G Protein-Coupled Receptor Assay for bovine Angiotensin II Receptor Type 2 (AT2) (AID 2283240). The method, boiled down:
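Radioligand displacement on bovine cerebellar membranes, 1 hour incubation, filter-based scintillation counting; loss of signal vs DMSO. Duplicate single-point screen at 25 uM, then concentration-response to 50 uM maximum.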

Experiment [2] deals with human Serotonin, 5-Hydroxytryptamine Receptor 2A (5HT2A), HTR2A (gene 3356) (UniProt P28223). The experiment in a line: NVS_GPCR_h5HT2A: NovaScreen (NVS) G Protein-Coupled Receptor Assay for human Serotonin, 5-Hydroxytryptamine Receptor 2A (5HT2A) (AID 2283249). The procedure, abridged:
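Human cortex membranes, cell-free radioligand binding; filter-based scintillation read 1.5 h after dosing. Duplicate screen at 25 uM first; displacement of specific binding (loss of signal) versus DMSO.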

Experiment [3] deals with guinea pig Muscarinic, Peripheral (Mperiperal) Receptor, Non-selective Binding, gene 100379235. The experiment in a line: NVS_GPCR_gMPeripheral_NonSelective: NovaScreen (NVS) G Protein-Coupled Receptor Assay for guinea pig Muscarinic, Peripheral (Mperiperal) Receptor, Non-selective Binding (AID 2283250). The procedure, abridged:
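Guinea pig bladder membranes, radioligand binding read 1 h after dosing by filter scintillation counting; loss of signal vs DMSO. Primary duplicate screen at 25 uM, then concentration-response up to 50 uM.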

Experiment [4] has as its target guinea pig Opioid, Kappa 1 Receptor (OpiateK), OPRK1 (gene 100135587) (UniProt P41144). The experiment in a line: NVS_GPCR_gOpiateK: NovaScreen (NVS) G Protein-Coupled Receptor Assay for guinea pig Opioid, Kappa 1 Receptor (OpiateK) (AID 2283252).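 Also: radioligand displacement from kappa opioid receptor in guinea pig cerebellar membranes; active means reduced radioligand binding relative to DMSO.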 The procedure, abridged:
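Signal is scintillation counts of filter-trapped radioligand bound to guinea pig cerebellar membrane receptor, measured 2 hours post-dosing. Activity is loss of binding versus DMSO, first at 25 uM in duplicate, then as concentration series for actives.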

For experiment [5], the target named is human Serotonin, 5-Hydroxytryptamine Receptor 7 (5HT7), HTR7 (gene 3363) (UniProt P34969). The experiment in a line: NVS_GPCR_h5HT7: NovaScreen (NVS) G Protein-Coupled Receptor Assay for human Serotonin, 5-Hydroxytryptamine Receptor 7 (5HT7) (AID 2283255).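 Also: hits reduce specific radioligand binding relative to DMSO.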 The procedure, abridged:
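Radioligand displacement on membranes from CHO cells expressing human 5HT7, 1 h incubation, filter-based scintillation counting. Primary screen used a single 25 uM concentration in duplicate; actives were followed up in concentration series.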

The target of experiment [6] is Adenosine receptor A1 (Bos taurus) (UniProt P28190). The experiment in a line: NVS_GPCR_bAdoR_NonSelective: NovaScreen (NVS) G Protein-Coupled Receptor Assay for bovine Adenosine Receptor (AdoR), Non-selective Binding (AID 2283244). The procedure, abridged: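 Bovine striatal membranes, radioligand displacement binding, 1 h after dosing, filter-based scintillation counting. Screened in duplicate at 25 uM, then concentration-response up to 50 uM; loss of specific binding relative to DMSO.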
Sequence of Adenosine receptor A1 (Bos taurus) (P28190 whole entry, looked up): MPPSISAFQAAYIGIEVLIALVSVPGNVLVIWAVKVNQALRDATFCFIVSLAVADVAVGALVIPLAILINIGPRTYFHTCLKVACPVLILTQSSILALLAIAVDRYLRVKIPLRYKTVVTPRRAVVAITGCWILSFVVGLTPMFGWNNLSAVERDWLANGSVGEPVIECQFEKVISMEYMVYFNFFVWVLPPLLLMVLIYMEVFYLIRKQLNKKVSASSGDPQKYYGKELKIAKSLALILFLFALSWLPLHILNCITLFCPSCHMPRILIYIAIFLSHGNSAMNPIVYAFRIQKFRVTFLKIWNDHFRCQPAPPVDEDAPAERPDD

Experiment [7] addresses bovine Dopamine Receptor (DR), Non-selective Binding, DRD1 (gene 281125) (UniProt Q95136). The experiment in a line: NVS_GPCR_bDR_NonSelective: NovaScreen (NVS) G Protein-Coupled Receptor Assay for bovine Dopamine Receptor (DR), Non-selective Binding (AID 2283241). The procedure, abridged:
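Bovine striatal membranes; radioligand displacement read by filtration and scintillation counting 1 h after dosing, loss of signal vs DMSO. Screened in duplicate at 25 uM, then concentration-response for hits.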

In experiment [8] the target is human Serotonin, 5-Hydroxytryptamine Receptor 5A (5HT5A), HTR5A (gene 3361) (UniProt P47898). The experiment in a line: NVS_GPCR_h5HT5A: NovaScreen (NVS) G Protein-Coupled Receptor Assay for human Serotonin, 5-Hydroxytryptamine Receptor 5A (5HT5A) (AID 2283251). The procedure, abridged:
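Cell-free radioligand displacement binding on HEK293-derived membrane protein, 1 h incubation, filter-based scintillation counting. Primary screen in duplicate at 25 uM, actives followed in concentration series; loss of signal fitted versus DMSO.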

Experiment [9] concerns guinea pig Leukotriene B4 Receptor (LTB4), gene 100379538. The experiment in a line: NVS_GPCR_gLTB4: NovaScreen (NVS) G Protein-Coupled Receptor Assay for guinea pig Leukotriene B4 Receptor (LTB4) (AID 2283247). The procedure, abridged: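 Radioligand displacement on guinea pig spleen membranes, filter-based scintillation counting 2 h after dosing. Primary duplicate single point at 25 uM; hits over threshold (e.g. 30% inhibition) run in concentration-response up to 50 uM, DMSO baseline.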

Experiment [10] deals with human Adrenergic, Alpha 2A Receptor (Adra2A), ADRA2A (gene 150) (UniProt P08913). The experiment in a line: NVS_GPCR_hAdra2A: NovaScreen (NVS) G Protein-Coupled Receptor Assay for human Adrenergic, Alpha 2A Receptor (Adra2A) (AID 2283257). The method, boiled down:
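Radioligand filter-binding was run on HT29-derived membranes, cell-free, read by scintillation counting 1 h after dosing. Primary screening was in duplicate at 25 uM, with concentration series in follow-up. Loss of signal versus DMSO indicates displacement.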

In experiment [11] the target is human Adrenergic, Beta 1 Receptor (Adrb1), ADRB1 (gene 153) (UniProt P08588). The experiment in a line: NVS_GPCR_hAdrb1: NovaScreen (NVS) G Protein-Coupled Receptor Assay for human Adrenergic, Beta 1 Receptor (Adrb1) (AID 2283258). The method, boiled down: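 Cell-free radioligand displacement on receptor from human neuroepithelioma cells; 2 h after dosing, filter-based scintillation counting. Primary screen in duplicate at 25 uM, actives retested in concentration series; loss of signal vs DMSO baseline.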
Sequence of human Adrenergic, Beta 1 Receptor (Adrb1), ADRB1 (gene 153) (P08588 whole entry, looked up): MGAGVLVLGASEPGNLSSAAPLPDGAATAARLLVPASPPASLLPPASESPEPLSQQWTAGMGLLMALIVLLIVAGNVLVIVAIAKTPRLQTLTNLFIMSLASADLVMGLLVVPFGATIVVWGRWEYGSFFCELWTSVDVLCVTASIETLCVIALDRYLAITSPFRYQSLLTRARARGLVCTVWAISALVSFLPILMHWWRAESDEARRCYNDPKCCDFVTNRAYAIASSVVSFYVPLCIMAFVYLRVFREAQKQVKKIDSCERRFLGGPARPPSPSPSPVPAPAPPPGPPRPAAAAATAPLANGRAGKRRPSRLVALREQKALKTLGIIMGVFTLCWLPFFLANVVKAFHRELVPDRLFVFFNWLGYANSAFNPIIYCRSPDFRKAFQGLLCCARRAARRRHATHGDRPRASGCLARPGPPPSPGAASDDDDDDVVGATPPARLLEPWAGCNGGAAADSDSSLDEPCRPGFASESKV

In experiment [12] the target is human Adrenergic, Alpha 2c Receptor (Adra2C), ADRA2C (gene 152) (UniProt P18825). The experiment in a line: NVS_GPCR_hAdra2C: NovaScreen (NVS) G Protein-Coupled Receptor Assay for human Adrenergic, Alpha 2c Receptor (Adra2C) (AID 2283259). The method, boiled down: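 Radioligand binding on Sf9-expressed receptor membranes, 1 h after chemical dosing, filter-based scintillation read-out. Loss of binding fitted positively versus DMSO; primary duplicate screen at 25 uM, actives retested in concentration series.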
Sequence of human Adrenergic, Alpha 2c Receptor (Adra2C), ADRA2C (gene 152) (P18825 whole entry, looked up): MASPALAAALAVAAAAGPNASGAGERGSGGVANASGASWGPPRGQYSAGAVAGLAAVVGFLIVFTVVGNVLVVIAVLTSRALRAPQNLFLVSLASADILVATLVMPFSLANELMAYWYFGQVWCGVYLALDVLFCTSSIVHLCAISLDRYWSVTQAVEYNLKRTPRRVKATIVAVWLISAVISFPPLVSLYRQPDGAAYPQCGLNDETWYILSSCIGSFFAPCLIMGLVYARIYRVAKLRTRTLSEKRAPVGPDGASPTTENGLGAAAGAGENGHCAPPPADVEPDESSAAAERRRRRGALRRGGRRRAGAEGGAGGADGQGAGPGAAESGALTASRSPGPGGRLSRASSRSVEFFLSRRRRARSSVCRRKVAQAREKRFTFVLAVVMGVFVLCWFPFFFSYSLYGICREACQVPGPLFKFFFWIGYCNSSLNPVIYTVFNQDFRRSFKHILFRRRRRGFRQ

The target in experiment [13] is Beta-2 adrenergic receptor (Homo sapiens) (UniProt P07550). The experiment in a line: NVS_GPCR_hAdrb2: NovaScreen (NVS) G Protein-Coupled Receptor Assay for human Adrenergic, Beta 2 Receptor (Adrb2) (AID 2283261). The method, boiled down:
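Filter-based radioligand binding using receptor prepared from CHO cells, 1 h incubation, scintillation counting. Primary screen in duplicate at 25 uM, actives retested in concentration series; loss of binding relative to DMSO.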

The target of experiment [14] is human Adenosine A1 Receptor (AdoRA1), ADORA1 (gene 134) (UniProt P30542). The experiment in a line: NVS_GPCR_hAdoRA1: NovaScreen (NVS) G Protein-Coupled Receptor Assay for human Adenosine A1 Receptor (AdoRA1) (AID 2283254). The procedure, abridged:
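Radioligand binding was run on human cortical membranes, cell-free, with filter-based scintillation counting 1 h after dosing. The primary screen was duplicate at 25 uM, followed by concentration series. Signal loss versus DMSO was fitted positive-direction.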

In experiment [15] the test system is bovine Histamine 1 Receptor (H1), gene 281231. The experiment in a line: NVS_GPCR_bH1: NovaScreen (NVS) G Protein-Coupled Receptor Assay for bovine Histamine 1 Receptor (H1) (AID 2283246). The method, boiled down:
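Radioligand displacement on bovine cerebellar membranes, 1 h after dosing, filter-based scintillation read-out; loss of signal vs DMSO. Duplicate single-concentration screen at 25 uM, then concentration-response up to 50 uM for hits.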

The target in experiment [16] is guinea pig Leukotriene D4 Receptor (LTD4), CYSLTR1 (gene 100135514) (UniProt Q2NNR5). The experiment in a line: NVS_GPCR_gLTD4: NovaScreen (NVS) G Protein-Coupled Receptor Assay for guinea pig Leukotriene D4 Receptor (LTD4) (AID 2283248). The procedure, abridged:
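Radioligand displacement on guinea pig lung membranes, 1 h incubation, filtration and scintillation counting; DMSO as negative control. Duplicate 25 uM primary screen, then singleton concentration-response up to 50 uM.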

Inconclusive results are not listed. Calls of active or inactive are those of the source. The calls were made as follows: active = hit-call score of the fitted dose curve at least 0.9, where 1 is the maximum; inconclusive = response in the unintended direction; inactive = score below 0.9.

Sequence of guinea pig Opioid, Kappa 1 Receptor (OpiateK), OPRK1 (gene 100135587) (P41144 whole entry, looked up): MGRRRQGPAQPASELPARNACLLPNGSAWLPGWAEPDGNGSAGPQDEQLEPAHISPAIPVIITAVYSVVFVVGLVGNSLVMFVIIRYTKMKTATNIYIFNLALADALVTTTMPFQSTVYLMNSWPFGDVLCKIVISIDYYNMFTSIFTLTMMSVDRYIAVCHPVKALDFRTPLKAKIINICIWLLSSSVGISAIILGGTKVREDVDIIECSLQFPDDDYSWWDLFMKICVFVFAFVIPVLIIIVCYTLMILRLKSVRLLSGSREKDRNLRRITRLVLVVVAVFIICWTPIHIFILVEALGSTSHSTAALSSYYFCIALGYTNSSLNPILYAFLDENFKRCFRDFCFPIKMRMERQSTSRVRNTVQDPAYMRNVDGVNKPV
Sequence of human Adrenergic, Alpha 2A Receptor (Adra2A), ADRA2A (gene 150) (P08913 whole entry, looked up): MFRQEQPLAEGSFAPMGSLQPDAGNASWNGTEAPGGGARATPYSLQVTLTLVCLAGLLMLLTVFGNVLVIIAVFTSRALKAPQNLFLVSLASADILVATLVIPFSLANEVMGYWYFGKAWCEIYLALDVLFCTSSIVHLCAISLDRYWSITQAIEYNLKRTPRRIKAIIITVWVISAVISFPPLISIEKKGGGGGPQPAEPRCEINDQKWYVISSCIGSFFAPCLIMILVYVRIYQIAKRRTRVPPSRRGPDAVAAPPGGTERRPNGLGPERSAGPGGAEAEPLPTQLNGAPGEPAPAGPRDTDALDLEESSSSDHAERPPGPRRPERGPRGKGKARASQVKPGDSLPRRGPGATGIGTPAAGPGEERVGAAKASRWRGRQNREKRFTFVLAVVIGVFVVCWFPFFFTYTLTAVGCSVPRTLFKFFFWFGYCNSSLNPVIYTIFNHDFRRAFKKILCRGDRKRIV
Sequence of human Serotonin, 5-Hydroxytryptamine Receptor 2A (5HT2A), HTR2A (gene 3356) (P28223 whole entry, looked up): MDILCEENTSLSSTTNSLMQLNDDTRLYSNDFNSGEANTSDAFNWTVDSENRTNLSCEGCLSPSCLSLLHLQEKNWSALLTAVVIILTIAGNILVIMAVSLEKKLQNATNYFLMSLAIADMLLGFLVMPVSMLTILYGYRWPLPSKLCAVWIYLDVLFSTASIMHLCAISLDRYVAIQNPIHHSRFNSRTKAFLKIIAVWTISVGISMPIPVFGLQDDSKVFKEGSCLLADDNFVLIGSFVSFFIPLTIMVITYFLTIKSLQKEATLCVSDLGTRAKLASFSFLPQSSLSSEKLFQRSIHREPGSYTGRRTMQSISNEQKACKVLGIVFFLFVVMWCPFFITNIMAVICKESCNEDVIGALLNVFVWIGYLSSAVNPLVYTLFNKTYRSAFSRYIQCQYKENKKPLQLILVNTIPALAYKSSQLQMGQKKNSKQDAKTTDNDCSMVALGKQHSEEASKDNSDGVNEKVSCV
Sequence of human Serotonin, 5-Hydroxytryptamine Receptor 5A (5HT5A), HTR5A (gene 3361) (P47898 whole entry, looked up): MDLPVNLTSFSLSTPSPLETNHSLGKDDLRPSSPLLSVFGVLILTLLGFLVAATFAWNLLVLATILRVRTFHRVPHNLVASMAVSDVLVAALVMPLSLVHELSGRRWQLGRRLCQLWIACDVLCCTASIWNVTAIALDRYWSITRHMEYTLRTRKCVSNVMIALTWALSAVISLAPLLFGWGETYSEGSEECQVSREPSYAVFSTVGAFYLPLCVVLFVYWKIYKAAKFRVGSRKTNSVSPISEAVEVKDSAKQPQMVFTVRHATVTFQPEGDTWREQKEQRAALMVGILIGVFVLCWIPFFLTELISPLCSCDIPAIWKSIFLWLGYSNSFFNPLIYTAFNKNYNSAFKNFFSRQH
Sequence of human Serotonin, 5-Hydroxytryptamine Receptor 7 (5HT7), HTR7 (gene 3363) (P34969 whole entry, looked up): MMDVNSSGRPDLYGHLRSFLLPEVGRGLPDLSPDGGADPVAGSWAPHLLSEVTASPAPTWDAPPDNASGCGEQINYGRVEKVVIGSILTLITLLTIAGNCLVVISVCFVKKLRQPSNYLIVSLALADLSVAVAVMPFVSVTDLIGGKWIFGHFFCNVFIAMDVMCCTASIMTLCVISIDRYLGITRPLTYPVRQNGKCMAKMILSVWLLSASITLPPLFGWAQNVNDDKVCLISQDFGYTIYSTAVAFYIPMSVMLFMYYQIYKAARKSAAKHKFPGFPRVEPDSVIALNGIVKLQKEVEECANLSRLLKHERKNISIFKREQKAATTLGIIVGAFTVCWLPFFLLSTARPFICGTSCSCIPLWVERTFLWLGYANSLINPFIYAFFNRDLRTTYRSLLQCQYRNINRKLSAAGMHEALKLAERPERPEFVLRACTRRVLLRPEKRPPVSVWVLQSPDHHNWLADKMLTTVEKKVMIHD
Sequence of human Adenosine A1 Receptor (AdoRA1), ADORA1 (gene 134) (P30542 whole entry, looked up): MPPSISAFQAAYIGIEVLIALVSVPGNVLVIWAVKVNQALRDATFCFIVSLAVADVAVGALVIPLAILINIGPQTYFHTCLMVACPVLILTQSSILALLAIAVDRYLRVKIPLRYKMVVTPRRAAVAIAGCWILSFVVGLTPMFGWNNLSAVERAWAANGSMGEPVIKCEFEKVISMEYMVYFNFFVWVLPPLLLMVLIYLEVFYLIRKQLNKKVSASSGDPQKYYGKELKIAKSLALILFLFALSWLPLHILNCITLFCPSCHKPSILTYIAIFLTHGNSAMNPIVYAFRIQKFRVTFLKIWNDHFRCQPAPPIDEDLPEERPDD
Sequence of bovine Dopamine Receptor (DR), Non-selective Binding, DRD1 (gene 281125) (Q95136 whole entry, looked up): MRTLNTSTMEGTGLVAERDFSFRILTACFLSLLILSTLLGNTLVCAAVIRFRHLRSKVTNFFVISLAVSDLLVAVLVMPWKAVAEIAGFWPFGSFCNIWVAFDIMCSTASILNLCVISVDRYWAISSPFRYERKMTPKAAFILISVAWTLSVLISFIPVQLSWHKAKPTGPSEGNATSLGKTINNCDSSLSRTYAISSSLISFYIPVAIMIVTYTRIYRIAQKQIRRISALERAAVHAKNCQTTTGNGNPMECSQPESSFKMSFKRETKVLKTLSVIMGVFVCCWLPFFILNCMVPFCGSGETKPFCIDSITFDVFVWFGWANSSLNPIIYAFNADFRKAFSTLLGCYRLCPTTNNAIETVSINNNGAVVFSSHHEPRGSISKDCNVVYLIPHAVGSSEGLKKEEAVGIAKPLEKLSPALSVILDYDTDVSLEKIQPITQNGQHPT
Sequence of Beta-2 adrenergic receptor (Homo sapiens) (P07550 whole entry, looked up): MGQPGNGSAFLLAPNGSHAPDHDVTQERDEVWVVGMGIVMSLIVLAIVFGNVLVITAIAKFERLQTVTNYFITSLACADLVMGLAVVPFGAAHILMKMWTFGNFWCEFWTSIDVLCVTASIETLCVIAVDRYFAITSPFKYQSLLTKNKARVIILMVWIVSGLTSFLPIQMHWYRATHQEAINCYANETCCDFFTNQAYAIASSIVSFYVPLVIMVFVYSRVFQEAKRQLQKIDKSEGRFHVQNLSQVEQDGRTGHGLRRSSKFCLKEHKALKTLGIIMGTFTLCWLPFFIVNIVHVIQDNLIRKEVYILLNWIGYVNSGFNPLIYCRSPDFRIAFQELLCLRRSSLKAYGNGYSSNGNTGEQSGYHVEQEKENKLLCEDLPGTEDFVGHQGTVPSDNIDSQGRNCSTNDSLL
Sequence of guinea pig Leukotriene D4 Receptor (LTD4), CYSLTR1 (gene 100135514) (Q2NNR5 whole entry, looked up): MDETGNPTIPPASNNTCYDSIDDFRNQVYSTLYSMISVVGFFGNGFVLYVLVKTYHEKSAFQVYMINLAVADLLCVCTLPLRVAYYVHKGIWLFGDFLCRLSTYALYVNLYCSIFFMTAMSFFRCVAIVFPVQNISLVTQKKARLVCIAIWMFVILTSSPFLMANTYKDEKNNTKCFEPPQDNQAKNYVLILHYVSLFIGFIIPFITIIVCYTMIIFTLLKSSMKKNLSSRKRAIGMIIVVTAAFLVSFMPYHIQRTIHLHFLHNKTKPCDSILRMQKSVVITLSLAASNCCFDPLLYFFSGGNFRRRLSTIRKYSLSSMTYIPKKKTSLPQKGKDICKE

Usually AC50 stands for the concentration giving half of the maximal activity seen. On to `CNS(=O)(=O)c1cc(C(=O)N2CCC(CCN3C4CCC3CC(n3c(C)nc5ccccc53)C4)(c3cccc(F)c3)CC2)c(Cl)cc1F` (centres undefined), for which, in [1], the result was inactive. Further, the AC50 in experiment [2] was 1.52 µM (active); in experiment [3] it was 5.36 µM (active); in experiment [4] it was 0.935 µM (active); in experiment [5], 4.35 µM (active).

In the case of `Cn1c(=O)c2c(ncn2C)n(C)c1=O`, the AC50 in experiment [6] was 25 µM (active).

For the compound `CCn1nc(Cc2ccccc2)cc1C1CCN(C[C@H]2C[C@H](N(C)[C@@H](C(=O)O)C(C)C)C[C@@H]2c2cccc(F)c2)CC1`, the results for the AC50 in experiment [7], in experiment [8] and in [4] were 18.6 µM (active), 13.8 µM (active) and 8.5 µM (active), respectively.

For `On1ccccc1=S`, the AC50 in experiment [4] is 10.4 µM (active).

With `O=C(CCCCCCCCc1cccnc1)N1CCC(C=C(c2ccccc2)c2ccccc2)CC1`, the outcome in [9], in experiment [2] and in experiment [8] was inactive.

For `CCN(C(=O)c1cc(C)cc(OC[C@H](C)Nc2ccncc2)c1)C(C)C`, the call in experiment [2] was inactive. For the same compound, the concentration at half-maximal activity (AC50) in [10] is 7.91 µM (active).

Take `O=C(O)CCN(C1(C(=O)NO)CCCC1)S(=O)(=O)c1ccc(Oc2ccc(F)cc2)cc1`: the AC50 in experiment [9] is 0.951 µM (active).

`CCOC(=O)COc1ccc2c(c1)CC(NCC(O)c1cccc(Cl)c1)CC2` (centres undefined): the AC50 was 12.1 µM (active) in experiment [2]; 22.9 µM (active) in [3]; 18.8 µM (active) in experiment [8]; 22.9 µM (active) in [5]; 7.53 µM (active) in experiment [10]; 3.33 µM (active) in experiment [11]. Also, the results for the AC50 in experiment [12] and in [13] were 3.81 µM (active) and 0.0827 µM (active), respectively.

Consider `Cn1c(=O)cc(Oc2ccc(F)cc2F)c2cnc(NCC(C)(C)O)nc21`, for which the result in experiment [4] was inactive.

Take `Cc1c(-c2cccnc2)c2ccccc2n1CCCCC(=O)O`: the AC50 in experiment [4] is 14.7 µM (active).

In the case of `CC[C@H]1CC[C@H](NCc2cc3c(cc2OC)[C@H]2C[C@H]2C(=O)N3C)[C@H](c2ccccc2)N1`, the AC50 in [2] was 9.49 µM (active); in experiment [3] it was 1.05 µM (active); in experiment [4] it was 2.02 µM (active); in experiment [14] it was 13.6 µM (active); in experiment [5], 20.4 µM (active); in [10], 4.96 µM (active).

In the case of `CC(=O)OCCC(C)C`, the result in experiment [5] was inactive.

For `CCCN(C1CCN(C(=O)C2CCNCC2)CC1)[C@@H]1CCc2ccc(OC)cc2C1`, the AC50 in experiment [7] was 8.91 µM (active); in experiment [15], 11.6 µM (active); in experiment [9], 9.93 µM (active); in experiment [3] it was 0.00229 µM (active); in [4], 7.41 µM (active); in experiment [5], 9.11 µM (active). Moreover, in experiment [10], the AC50 was 17.4 µM (active).

Regarding `CCOc1cccc(-n2cc(C(=O)N3CCN(c4cc(C(=O)O)c5ccccc5c4)CC3)nc2-c2ccc(C)cc2)c1`, the outcome in experiment [6] was inactive. The AC50 is 19.8 µM (active) in experiment [16]; 34 µM (active) in experiment [8]; 14.3 µM (active) in experiment [14]; 23.8 µM (active) in experiment [5]; 12.3 µM (active) in experiment [12]; 6.36 µM (active) in experiment [13].

Take `O=C(O)CC(O)C(=O)O` (centres undefined): the result in experiment [4] and in experiment [10] was inactive.
